# Results filed as inconclusive are left out. Values without a mark were called inactive. Activity calls are given as the source filed them. Calls come from the whole dose curve; as a rule, active = well fitted cell-killing curve with a large enough effect in the repeat runs; inconclusive = weak or mixed curves, or effect the other way; inactive = no such curve, though single readings can be large or run the other way.
# Assay: qHTS assay to identify small molecule agonists of the estrogen receptor alpha (ER-alpha) signaling pathway in the presence of an antagonist - cell viability counter screen (AID 1259386);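 note: cells exposed to compounds for 22 h at 37 °C before the viability read; nearly all actives have a fitted effect of over 30% in size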
# Settings: VM7Luc4E2 viability, CellTiter-Fluor fluorescence, 22 h; series mostly up to 92.4 µM; activity change, negative = cytotoxicity: at the top concentration
# Source text: National Center for Advancing Translational Sciences [NCATS]
# NIH Chemical Genomics Center [NCGC]
# U.S. Environmental Protection Agency [EPA]
# National Institutes of Environmental Health Sciences [NIEHS]
# National Toxicology Program [NTP]
# U.S. Food and Drug Administration [FDA]
# Estrogen receptor (ER), a member of nuclear hormone receptor plays an important role in development, metabolic homeostasis and reproduction. Two subtypes of ER, ER-alpha and ER-beta, have similar expression patterns with some uniqueness in both types. Endocrine disrupting chemicals (EDCs) and their interactions with steroid hormone receptors like ER causes disruption of normal endocrine function. Therefore, it is important to understand the effect of environmental chemicals in ER signaling pathway. For identifying ER agonists, VM7Luc4E2 cell line has been used in the current assay.
# VM7Luc4E2 cell line (provided by Denison MS, University of California) endogenously expresses full-length ER-alpha and is stably transfected with a plasmid containing four estrogen responsive elements (ERE) upstream of a luciferase reporter gene. This current screening for measuring luciferase reporter gene activity using VM7Luc4E2 cells against Tox21 10K library collection is a confirmation study on agonist mode screening in presence of ER-antagonist (ICI-182,780) at 10.0nM final concentration. The cytotoxicity of the compounds was tested in parallel by measuring the cell viability using CellTiter-Fluor assay system (Promega, Madison, WI) in the same wells.
# Tox21 Assay Protocol Summary:
# VM7Luc4E2 cells were cultured in phenol red free assay medium containing 10% charcoal stripped FBS for 5 days prior to the assay. The cells were dispensed at 4,000 cells in 4uL of assay medium per well into white wall/solid-bottom 1536-well plates (Corning Life Sciences, Corning, NY) using a Multidrop Combi (Thermo Fisher Scientific Inc., Waltham, MA) dispenser. After the assay plates were incubated at 37C and 5% CO2 for 24hr, 1uL of 10.0nM (final concentration) ICI-182,780 or assay buffer was added using two separate tips of Flying Reagent Dispenser (FRD, Aurora Discovery, San Diego, CA). Then 23nL of compounds dissolved in DMSO at 15 concentrations and positive controls or DMSO only was transferred to the assay plates by a Pintool station (Wako, San Diego, CA). The assay plates were incubated at 37C and 5% CO2 for 22hr. After 21hr incubation at 37C, 1uL/well CellTiter-Fluor reagent (Promega Corporation, Madison, WI) was added to each well using FRD and after 1hr incubation at 37C and 5% CO2, the fluorescence signal was measured on ViewLux plate reader (PerkinElmer, Shelton, CT).
# % is set by controls: 0 for no effect and ±100 for the full control effect; potency is the fitted concentration of half-maximal effect.
Compound,"activity change, negative = cytotoxicity",Potency
COc1cc(C(C)C)ccc1C,-2.95% [at 19 µM],–
O=C1CCC(=O)N1,1.45%,–
Cc1cccc(C)c1C,0.482%,–
NC(=O)C1CO1 (stereo not given),1.22%,–
C=CC(=O)OCCOC1C2CCC1C1CC=CC12 (stereo not given),0.411% [at 19 µM],–
CCOc1nc(F)cc2nc(S(=O)(=O)Nc3c(Cl)cccc3C(=O)OC)nn12,-1.81%,–
CCCCCCCCCCCCCCCCC(C(=O)O)C(O)(CC(=O)O)C(=O)O (stereo not given),2.12% [at 42.5 µM],–
C1=CCCC1,-0.804%,–
CC(C)(C)c1cc(CCC(=O)OCCSCCOC(=O)CCc2cc(C(C)(C)C)c(O)c(C(C)(C)C)c2)cc(C(C)(C)C)c1O,-1.59% [at 42.5 µM],–
O=C(c1ccccc1)c1ccc(Cl)cc1,-4.54%,–
CN1CC[C@H](c2c(O)cc(O)c3c(=O)cc(-c4ccccc4Cl)oc23)[C@H](O)C1,-10.2% [at 42.5 µM],–
c1ccc(C[P+](c2ccccc2)(c2ccccc2)c2ccccc2)cc1,–,27.3 µM (active)
CCOC(=O)C1=NN(c2ccc(Cl)cc2Cl)C(C)(C(=O)OCC)C1 (stereo not given),-2.03%,–
Cc1cc(C)c(O)c(C(C)(C)C)c1,-3.31%,–
CCN(CC)c1ccc(C=O)c(O)c1,-13.9%,–
C/C=C/C(=O)C1=C(C)C=CCC1(C)C,2.79%,–
CCc1cccc(C)c1N(C(=O)CS(=O)(=O)O)C(C)COC (stereo not given),-5.8%,–
CC1=CC[C@@H](C(C)(C)O)CC1,-0.709%,–
CCn1c2ccccc2c2ccccc21,2.73%,–
CCNc1nc(NC(C)(C)C)nc(OC)n1,-3.25%,–

Compound,"activity change, negative = cytotoxicity",Potency
c1ccc2cc3c4ccccc4c4ccccc4c3cc2c1,2.05%,–
NC(=O)c1ccccc1Cl,-2.72%,–
Cc1cccc2c1ccc1ccccc12,2.38%,–
O=C1OCc2ccccc21,-1.63%,–
CCCCCCCCc1ccc(Nc2ccc(CCCCCCCC)cc2)cc1,0.458% [at 42.5 µM],–
CC(C)=CCC[C@H](C)CC=O,6%,–
CCc1cccc(CC)c1,1%,–
CCCCCN=C(N)N/N=C/c1c[nH]c2ccc(OC)cc12,–,33.5 µM (active)
CCCCCCCCCC[N+](C)(CCCCCCCCCC)CCC[Si](OC)(OC)OC,-3.83%,–
COc1cc([C@@H]2c3cc4c(cc3[C@@H](O[C@@H]3O[C@@H]5CO[C@@H](C)O[C@H]5[C@H](O)[C@H]3O)[C@H]3COC(=O)[C@H]23)OCO4)cc(OC)c1O,-0.708%,–
CCCC(C)C=O (stereo not given),1.2%,–
CCN(CC)c1ccc(C=O)cc1,0.601%,–
COc1cc(OC)nc(NC(=O)NS(=O)(=O)Nc2ccccc2C(=O)N(C)C)n1,-0.0353%,–
Nc1ccc2c(S(=O)(=O)O)cccc2c1S(=O)(=O)O,4.02% [at 42.5 µM],–
C=Cc1ccncc1,1.2%,–
O=C(NCc1ncc(C(F)(F)F)cc1Cl)c1c(Cl)cccc1Cl,1.47%,–
CCCCCCCCCCCCS(=O)(=O)Cl,-0.178% [at 19 µM],–
O=C(O)C[C@H](O)C[C@H](O)/C=C/c1c(C2CC2)nc2ccccc2c1-c1ccc(F)cc1,8.43% [at 19 µM],–
O=C1OC(=O)c2cc(-c3ccc4c(c3)C(=O)OC4=O)ccc21,-3.98%,–
O=C1CCC/C=C\CCCCCCCCCC1,1.89%,–

# Source: PubChem BioAssay (Tox21)
